This test in a line: modulators of CD8 T cell-vesicle binding, confirmation, cherry-picked primary hits, two concentrations (AID 2810).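 As to all read-outs here: lower values mean blocking of vesicle binding.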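 As to percent response (vesicle binding): ratio of mean FL2 vesicle stain of CD8+ cells to that row's control.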 To be noted: 2C CD8+ T cell-vesicle binding, flow cytometry; for double positive events: CD8+/vesicle+ events.
The mark [1] stands for this setting: at 15.4 µM, stronger effect = lower value.

SMILES strings stand for the structures. In all, about 1,200 compounds went through this assay and about 65 (5%) were called active.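 The calls were made as follows: active = at either tested dose, response and 90th-percentile vesicle-stain brightness of CD8 cells under set limits and under 9% cells vesicle-bound; inactive = the rest.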 Only a selection was taken, and actives are over-represented in it overall.

On to `Cc1c2cccn2cc[n+]1C`, for which the double positive events was found to be 16.6% (at 7.7 µM) and 4.4% under setting [1]. Also, the percent response (vesicle binding) reads like this: under setting [1], 29.6% (active); (response, at 7.7 µM) 159%.

Consider `CC(C)[C@H]1C(=O)Nc2ccccc2N1C(=O)N[C@@H](Cc1ccccc1)C(=O)N[C@@H](Cc1ccccc1)C(=O)O`, for which the double positive events (at 7.7 µM) was 36.3% and the double positive events under setting [1] was found to be 8.9%. For the same compound, the percent response (vesicle binding) was 55.5% (active) under setting [1] and 394% (response, at 7.7 µM).

On to `Cc1oc(-c2ccccc2)nc1Cn1cccc1C1=NC(c2ccccc2)CO1` (stereo unspecified), for which the double positive events reads like this: (at 7.7 µM) 13.6%; under setting [1], 14.5%. In addition, the percent response (vesicle binding) is 105% (inactive) under setting [1] and 179% (response, at 7.7 µM).

Regarding `O=C(NNC(=S)NC(=O)c1ccco1)c1ccc(F)cc1`, the double positive events was 7.1% (at 7.7 µM) and 18.1% under setting [1]. Moreover, the percent response (vesicle binding) was 196% (inactive) under setting [1] and 291% (response, at 7.7 µM).

`COc1ccc(C2=Nc3cc(C)ccc3OC2)cc1`: the double positive events amounted to 12.1% (at 7.7 µM) and 2% under setting [1]. Moreover, the percent response (vesicle binding) was 53.5% (active) under setting [1] and 546% (response, at 7.7 µM).

As for `O=C(O)c1ccc(N2C(=O)CC(SC(=Nc3ccccc3)Nc3ccccc3)C2=O)cc1` (stereo unspecified), the double positive events by setting is: (at 7.7 µM) 19.3%; under setting [1], 18.5%. Moreover, the percent response (vesicle binding) is, setting by setting: under setting [1], 276% (inactive); (response, at 7.7 µM) 663%.

In the case of `Cc1cc(C)cc(NC(=O)C(=O)NCCCN2CCCC2=O)c1`, the double positive events (at 7.7 µM) came out at 10% and the double positive events under setting [1] is 9.4%. Also, the percent response (vesicle binding) is 138% (inactive) under setting [1] and 150% (response, at 7.7 µM).

As to `CC(=O)c1ccc(OCc2cc(C(=O)N3CCCCC3c3cccnc3)no2)cc1` (stereo unspecified), the double positive events by setting is: (at 7.7 µM) 18.2%; under setting [1], 21.2%. For the same compound, the percent response (vesicle binding) by setting is: under setting [1], 171% (inactive); (response, at 7.7 µM) 229%.

`Cc1cccc(OCC(=O)NC(Cc2ccccc2)C(=O)O)c1` (stereo unspecified) registered a double positive events (at 7.7 µM) of 7.7% and a double positive events under setting [1] of 11.5%. For the same compound, the percent response (vesicle binding) under setting [1] was 295% (inactive) and the percent response (vesicle binding) (response, at 7.7 µM) was found to be 136%.

Regarding `Cc1cccc(NC(=O)C2CCN(S(=O)(=O)c3c(C)[nH]c(=O)[nH]c3=O)CC2)c1`, the double positive events worked out at 9.4% (at 7.7 µM) and 12.6% under setting [1]. In addition, the percent response (vesicle binding) under setting [1] is 434% (inactive) and the percent response (vesicle binding) (response, at 7.7 µM) was determined as 330%.

As for `COc1ccc(NC(=O)CN2CCN(S(=O)(=O)c3ccc(Cl)cc3)CC2)cc1`, the double positive events came out at 31.1% (at 7.7 µM) and 12% under setting [1]. The percent response (vesicle binding) is, setting by setting: under setting [1], 124% (inactive); (response, at 7.7 µM) 164%.

In the case of `COC(=O)CN1C(=S)N(C)C(=O)C1CC(=O)Nc1ccccc1` (stereo unspecified), the double positive events runs as follows: (at 7.7 µM) 18.9%; under setting [1], 12.8%. For the same compound, the percent response (vesicle binding) was 120% (inactive) under setting [1] and 896% (response, at 7.7 µM).

Turning to `Cc1ccccc1CS(=O)(=O)CCC(=O)N1CCN(c2ccc(N3CCOCC3)nn2)CC1`, the double positive events (at 7.7 µM) is 9% and the double positive events under setting [1] was 3.1%. Besides, the percent response (vesicle binding) reads like this: under setting [1], 18.4% (active); (response, at 7.7 µM) 160%.

As to `O=C(NCC1CCCCC1)c1cccc(S(=O)(=O)N2CCCC2)c1`, the double positive events by setting is: (at 7.7 µM) 8.6%; under setting [1], 8.5%. The percent response (vesicle binding) runs as follows: under setting [1], 104% (inactive); (response, at 7.7 µM) 305%.

For the compound `COc1cccc(NC(=O)Nc2ccc3nc(C)c(C)nc3c2)c1`, the double positive events was 9.8% (at 7.7 µM) and 8.7% under setting [1]. For the same compound, the percent response (vesicle binding) under setting [1] was 103% (inactive) and the percent response (vesicle binding) (response, at 7.7 µM) was 154%.

In the case of `O=C(CCc1ccccc1)N1CCN(CCO)CC1`, the double positive events (at 7.7 µM) stood at 35.8% and the double positive events under setting [1] is 14.4%. Also, the percent response (vesicle binding) was 151% (inactive) under setting [1] and 239% (response, at 7.7 µM).

The compound `O=C(Nn1cnc2ccccc2c1=O)C1CCCCC1` displayed a double positive events (at 7.7 µM) of 29.6% and a double positive events under setting [1] of 14.2%. Moreover, the percent response (vesicle binding) was 212% (inactive) under setting [1] and 255% (response, at 7.7 µM).

As to `CCn1nc(C(=O)NCCc2ccc3c(c2)OCCO3)c2ccccc2c1=O`, the double positive events is, setting by setting: (at 7.7 µM) 9.8%; under setting [1], 15.2%. Moreover, the percent response (vesicle binding) was 173% (inactive) under setting [1] and 148% (response, at 7.7 µM).

On to `COc1ccc(C(=O)C(C)OC(=O)c2sc(C)nc2C)cc1` (stereo unspecified), for which the double positive events is, setting by setting: (at 7.7 µM) 12.6%; under setting [1], 13.7%. In addition, the percent response (vesicle binding) by setting is: under setting [1], 349% (inactive); (response, at 7.7 µM) 113%.

On to `COCCNC(=O)c1c[nH]c2ccc(OC)cc2c1=O`, for which the double positive events is 18.7% (at 7.7 µM) and 13.1% under setting [1]. For the same compound, the percent response (vesicle binding) reads like this: under setting [1], 154% (inactive); (response, at 7.7 µM) 563%.

With `O=C(Nc1ccccc1C(=O)OCC(=O)c1c[nH]c2ccccc12)c1ccco1`, the double positive events is, setting by setting: (at 7.7 µM) 19.2%; under setting [1], 23.2%. For the same compound, the percent response (vesicle binding) by setting is: under setting [1], 289% (inactive); (response, at 7.7 µM) 174%.

For `CCCCn1c(N)c(N(CCOC)C(=O)c2c(CC)noc2C)c(=O)[nH]c1=O`, the double positive events is, setting by setting: (at 7.7 µM) 8.2%; under setting [1], 14.5%. In addition, the percent response (vesicle binding) under setting [1] was 132% (inactive) and the percent response (vesicle binding) (response, at 7.7 µM) worked out at 298%.

For `O=C(NC(=S)NCc1ccco1)c1ccc(Br)cc1`, the double positive events reads like this: (at 7.7 µM) 18.8%; under setting [1], 5.9%. Besides, the percent response (vesicle binding) by setting is: under setting [1], 52.9% (active); (response, at 7.7 µM) 186%.

On to `Cc1ccc(S(=O)(=O)N2CCC(NC(=O)c3ccccc3)CC2)cc1`, for which the double positive events by setting is: (at 7.7 µM) 28.6%; under setting [1], 28.6%. Further, the percent response (vesicle binding) under setting [1] is 425% (inactive) and the percent response (vesicle binding) (response, at 7.7 µM) is 558%.

Turning to `COc1ccc([N+](=O)[O-])cc1NC(=O)c1ccc(N(Cc2ccccc2C)S(C)(=O)=O)cc1`, the double positive events was found to be 8.4% (at 7.7 µM) and 2.9% under setting [1]. In addition, the percent response (vesicle binding) runs as follows: under setting [1], 47.7% (active); (response, at 7.7 µM) 131%.

Regarding `CN1CCN(c2oc(-c3ccc([N+](=O)[O-])cc3)nc2C#N)CC1`, the double positive events turned out to be 8.5% (at 7.7 µM) and 9.4% under setting [1]. Also, the percent response (vesicle binding) was 143% (inactive) under setting [1] and 149% (response, at 7.7 µM).

Consider `Cc1ncc([N+](=O)[O-])n1Cc1cccc(F)c1`, for which the double positive events runs as follows: (at 7.7 µM) 7.3%; under setting [1], 11.5%. Moreover, the percent response (vesicle binding) is 118% (inactive) under setting [1] and 274% (response, at 7.7 µM).

On to `CCn1cc(CNC(=O)c2ccc(Cl)c([N+](=O)[O-])c2)c(C)n1`, for which the double positive events runs as follows: (at 7.7 µM) 18.4%; under setting [1], 8.4%. In addition, the percent response (vesicle binding) under setting [1] was 244% (inactive) and the percent response (vesicle binding) (response, at 7.7 µM) is 301%.

For the compound `CCn1c(=O)cc(SCC(=O)N2CCN(c3ccccc3F)CC2)c2ccccc21`, the double positive events is 17% (at 7.7 µM) and 19.6% under setting [1]. Moreover, the percent response (vesicle binding) under setting [1] was 78.7% (inactive) and the percent response (vesicle binding) (response, at 7.7 µM) is 247%.

Consider `CCN(CC)CCNC(=O)CCCNC(=O)Cn1cnc2sc(C)c(C)c2c1=O`, for which the double positive events is 39.3% (at 7.7 µM) and 4.7% under setting [1]. Further, the percent response (vesicle binding) is, setting by setting: under setting [1], 131% (inactive); (response, at 7.7 µM) 375%.

In the case of `CC(C)(C)NC(=O)COc1ccc(CNCc2ccccn2)cc1`, the double positive events is, setting by setting: (at 7.7 µM) 21.6%; under setting [1], 5.1%. For the same compound, the percent response (vesicle binding) under setting [1] was 32.8% (active) and the percent response (vesicle binding) (response, at 7.7 µM) worked out at 227%.

Regarding `O=C(N/N=C/c1cccc(OC(=O)c2ccccc2Cl)c1)c1cccnc1`, the double positive events (at 7.7 µM) was found to be 25.8% and the double positive events under setting [1] is 10%. Moreover, the percent response (vesicle binding) under setting [1] is 87% (inactive) and the percent response (vesicle binding) (response, at 7.7 µM) is 350%.

As for `CC1CC(C)(C)NC(=S)N1CC(=O)NCc1ccccc1Cl` (stereo unspecified), the double positive events was found to be 8.8% (at 7.7 µM) and 18.9% under setting [1]. Moreover, the percent response (vesicle binding) under setting [1] is 506% (inactive) and the percent response (vesicle binding) (response, at 7.7 µM) came to 79.3%.

`Cc1ccc(S(=O)(=O)Nc2c3ccccc3nc(=O)n2-c2ccccc2)cc1` displayed a double positive events (at 7.7 µM) of 21.4% and a double positive events under setting [1] of 7.9%. Moreover, the percent response (vesicle binding) runs as follows: under setting [1], 50.6% (active); (response, at 7.7 µM) 180%.

(Values after PubChem BioAssay AID2810 (NMMLSC, 2010).)
